From ChEMBL document CHEMBL2218924, “A broad activity screen in support of a chemogenomic map for kinase signalling research and drug discovery” (Biochem J, 2013) come the findings set out here.

Assay [1] concerns the target T1, Dual specificity mitogen-activated protein kinase kinase 6 (Homo sapiens) (UniProt P52564).
T1 sequence (whole entry): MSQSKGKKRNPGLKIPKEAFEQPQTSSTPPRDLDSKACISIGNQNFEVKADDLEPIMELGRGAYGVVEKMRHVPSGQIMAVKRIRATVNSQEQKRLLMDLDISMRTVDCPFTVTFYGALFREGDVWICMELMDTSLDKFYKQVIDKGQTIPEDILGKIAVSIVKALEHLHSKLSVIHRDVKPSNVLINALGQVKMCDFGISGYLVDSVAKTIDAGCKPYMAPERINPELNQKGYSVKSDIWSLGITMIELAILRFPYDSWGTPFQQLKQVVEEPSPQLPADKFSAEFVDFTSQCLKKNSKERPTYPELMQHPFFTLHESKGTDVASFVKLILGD
Particulars: at 1 µM.

Assay [2] has as its target T1, Dual specificity mitogen-activated protein kinase kinase 6 (Homo sapiens). The note with it: at 10 µM.
Assay [3] deals with T2, Dual specificity mitogen-activated protein kinase kinase 7 (Homo sapiens) (UniProt O14733).
T2 sequence (whole entry): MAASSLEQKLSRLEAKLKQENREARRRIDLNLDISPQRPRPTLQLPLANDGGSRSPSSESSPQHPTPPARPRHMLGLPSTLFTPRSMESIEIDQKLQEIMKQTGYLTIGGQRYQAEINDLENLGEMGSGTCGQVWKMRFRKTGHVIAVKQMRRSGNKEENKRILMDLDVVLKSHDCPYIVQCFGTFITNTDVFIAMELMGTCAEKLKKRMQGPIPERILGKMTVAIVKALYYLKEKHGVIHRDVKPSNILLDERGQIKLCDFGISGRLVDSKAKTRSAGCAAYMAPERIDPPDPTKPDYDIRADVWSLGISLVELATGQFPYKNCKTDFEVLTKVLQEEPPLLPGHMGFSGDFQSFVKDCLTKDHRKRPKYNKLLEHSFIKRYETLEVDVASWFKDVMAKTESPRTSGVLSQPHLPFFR
Particulars: at 1 µM.

Assay [4] addresses T2, Dual specificity mitogen-activated protein kinase kinase 7 (Homo sapiens). Particulars: at 10 µM.
In assay [5] the target is Myosin light chain kinase, smooth muscle (Homo sapiens) (UniProt Q15746). The note with it: at 1 µM.
Assay [6] has the same target. Particulars: at 10 µM.
The target in assay [7] is Mitogen-activated protein kinase kinase kinase 9 (Homo sapiens) (UniProt P80192). The note with it: at 1 µM.
Mitogen-activated protein kinase kinase kinase 9 (Homo sapiens), sequence (P80192 whole entry, looked up): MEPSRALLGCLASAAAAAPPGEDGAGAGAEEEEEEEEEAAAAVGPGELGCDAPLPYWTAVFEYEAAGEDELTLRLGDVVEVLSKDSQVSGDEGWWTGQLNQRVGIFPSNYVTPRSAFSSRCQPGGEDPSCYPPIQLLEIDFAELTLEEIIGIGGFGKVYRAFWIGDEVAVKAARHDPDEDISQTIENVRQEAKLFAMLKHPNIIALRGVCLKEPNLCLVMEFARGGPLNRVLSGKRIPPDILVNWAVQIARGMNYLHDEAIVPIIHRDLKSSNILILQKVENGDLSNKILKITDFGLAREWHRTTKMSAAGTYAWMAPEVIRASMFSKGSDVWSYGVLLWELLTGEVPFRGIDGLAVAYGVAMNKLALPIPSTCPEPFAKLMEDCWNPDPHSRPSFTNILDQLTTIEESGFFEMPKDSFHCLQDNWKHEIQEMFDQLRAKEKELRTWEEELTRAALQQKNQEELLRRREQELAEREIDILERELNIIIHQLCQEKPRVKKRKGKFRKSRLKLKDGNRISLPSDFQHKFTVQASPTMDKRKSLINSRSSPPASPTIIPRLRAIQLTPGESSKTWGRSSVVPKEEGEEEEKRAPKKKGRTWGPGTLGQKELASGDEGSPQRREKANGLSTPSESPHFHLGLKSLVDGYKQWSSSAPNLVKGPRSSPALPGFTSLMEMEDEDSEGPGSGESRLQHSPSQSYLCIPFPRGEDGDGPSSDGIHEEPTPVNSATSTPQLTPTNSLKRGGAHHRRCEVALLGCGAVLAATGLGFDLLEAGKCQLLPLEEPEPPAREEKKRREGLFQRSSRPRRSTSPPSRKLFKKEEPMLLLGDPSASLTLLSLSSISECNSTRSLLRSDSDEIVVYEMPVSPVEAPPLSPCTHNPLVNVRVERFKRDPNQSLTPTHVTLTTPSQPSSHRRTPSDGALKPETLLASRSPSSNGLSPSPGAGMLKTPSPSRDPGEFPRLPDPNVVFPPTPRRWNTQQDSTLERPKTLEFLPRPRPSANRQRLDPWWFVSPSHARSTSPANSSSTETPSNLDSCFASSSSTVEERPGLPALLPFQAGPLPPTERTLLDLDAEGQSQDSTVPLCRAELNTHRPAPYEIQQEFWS
Assay [8] has the same target. Particulars: at 10 µM.
For assay [9], the target named is Serine/threonine-protein kinase MRCK alpha (Homo sapiens) (UniProt Q5VT25). The note with it: at 1 µM.
Serine/threonine-protein kinase MRCK alpha (Homo sapiens), sequence (Q5VT25 whole entry): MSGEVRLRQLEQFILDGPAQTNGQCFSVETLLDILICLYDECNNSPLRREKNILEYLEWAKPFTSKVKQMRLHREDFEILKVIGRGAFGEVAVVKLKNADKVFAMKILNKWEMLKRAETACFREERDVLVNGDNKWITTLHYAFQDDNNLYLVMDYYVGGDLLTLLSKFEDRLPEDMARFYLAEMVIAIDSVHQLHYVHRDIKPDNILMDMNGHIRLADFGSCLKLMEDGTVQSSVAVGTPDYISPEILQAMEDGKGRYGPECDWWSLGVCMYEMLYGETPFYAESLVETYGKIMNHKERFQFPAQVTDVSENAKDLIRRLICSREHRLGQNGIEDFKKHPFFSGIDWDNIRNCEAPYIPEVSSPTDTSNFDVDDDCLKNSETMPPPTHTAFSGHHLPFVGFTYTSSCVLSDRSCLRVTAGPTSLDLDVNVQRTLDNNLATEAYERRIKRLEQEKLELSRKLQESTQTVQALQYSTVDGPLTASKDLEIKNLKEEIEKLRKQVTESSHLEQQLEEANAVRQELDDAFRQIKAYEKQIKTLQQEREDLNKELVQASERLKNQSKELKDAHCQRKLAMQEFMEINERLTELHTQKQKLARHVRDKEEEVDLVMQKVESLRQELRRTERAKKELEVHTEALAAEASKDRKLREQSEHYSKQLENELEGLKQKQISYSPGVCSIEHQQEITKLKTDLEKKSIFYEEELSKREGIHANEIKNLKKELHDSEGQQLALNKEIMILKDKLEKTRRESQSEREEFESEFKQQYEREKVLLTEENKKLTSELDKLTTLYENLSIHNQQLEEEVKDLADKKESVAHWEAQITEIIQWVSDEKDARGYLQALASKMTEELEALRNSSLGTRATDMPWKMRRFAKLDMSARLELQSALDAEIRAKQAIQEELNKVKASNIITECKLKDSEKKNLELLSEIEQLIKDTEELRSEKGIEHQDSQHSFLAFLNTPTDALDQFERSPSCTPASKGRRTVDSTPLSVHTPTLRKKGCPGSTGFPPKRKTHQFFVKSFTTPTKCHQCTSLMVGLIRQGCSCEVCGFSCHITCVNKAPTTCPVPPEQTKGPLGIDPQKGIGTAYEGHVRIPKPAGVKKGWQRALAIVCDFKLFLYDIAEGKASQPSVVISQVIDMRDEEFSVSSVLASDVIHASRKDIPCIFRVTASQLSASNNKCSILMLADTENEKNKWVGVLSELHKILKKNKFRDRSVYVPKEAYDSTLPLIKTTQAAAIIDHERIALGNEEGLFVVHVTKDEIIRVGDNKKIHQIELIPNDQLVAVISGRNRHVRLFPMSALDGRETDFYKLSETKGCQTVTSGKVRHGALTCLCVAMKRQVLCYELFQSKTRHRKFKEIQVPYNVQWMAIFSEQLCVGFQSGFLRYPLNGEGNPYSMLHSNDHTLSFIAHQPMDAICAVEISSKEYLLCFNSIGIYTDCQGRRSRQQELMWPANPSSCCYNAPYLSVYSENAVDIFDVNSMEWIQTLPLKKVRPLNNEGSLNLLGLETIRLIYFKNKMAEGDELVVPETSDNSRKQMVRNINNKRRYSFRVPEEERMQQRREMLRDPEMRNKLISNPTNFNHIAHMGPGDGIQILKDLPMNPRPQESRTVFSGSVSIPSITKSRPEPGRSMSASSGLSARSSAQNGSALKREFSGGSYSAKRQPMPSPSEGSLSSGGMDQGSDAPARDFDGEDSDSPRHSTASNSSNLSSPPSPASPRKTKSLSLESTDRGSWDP
Assay [10] has the same target. Particulars: at 10 µM.
Assay [11] deals with Serine/threonine-protein kinase MRCK beta (Homo sapiens) (UniProt Q9Y5S2). The note with it: at 1 µM.
The target is the same in assay [12]. Particulars: at 10 µM.
The target of assay [13] is Ribosomal protein S6 kinase alpha-5 (Homo sapiens) (UniProt O75582). The note with it: at 1 µM.
Ribosomal protein S6 kinase alpha-5 (Homo sapiens), sequence (O75582 whole entry, looked up): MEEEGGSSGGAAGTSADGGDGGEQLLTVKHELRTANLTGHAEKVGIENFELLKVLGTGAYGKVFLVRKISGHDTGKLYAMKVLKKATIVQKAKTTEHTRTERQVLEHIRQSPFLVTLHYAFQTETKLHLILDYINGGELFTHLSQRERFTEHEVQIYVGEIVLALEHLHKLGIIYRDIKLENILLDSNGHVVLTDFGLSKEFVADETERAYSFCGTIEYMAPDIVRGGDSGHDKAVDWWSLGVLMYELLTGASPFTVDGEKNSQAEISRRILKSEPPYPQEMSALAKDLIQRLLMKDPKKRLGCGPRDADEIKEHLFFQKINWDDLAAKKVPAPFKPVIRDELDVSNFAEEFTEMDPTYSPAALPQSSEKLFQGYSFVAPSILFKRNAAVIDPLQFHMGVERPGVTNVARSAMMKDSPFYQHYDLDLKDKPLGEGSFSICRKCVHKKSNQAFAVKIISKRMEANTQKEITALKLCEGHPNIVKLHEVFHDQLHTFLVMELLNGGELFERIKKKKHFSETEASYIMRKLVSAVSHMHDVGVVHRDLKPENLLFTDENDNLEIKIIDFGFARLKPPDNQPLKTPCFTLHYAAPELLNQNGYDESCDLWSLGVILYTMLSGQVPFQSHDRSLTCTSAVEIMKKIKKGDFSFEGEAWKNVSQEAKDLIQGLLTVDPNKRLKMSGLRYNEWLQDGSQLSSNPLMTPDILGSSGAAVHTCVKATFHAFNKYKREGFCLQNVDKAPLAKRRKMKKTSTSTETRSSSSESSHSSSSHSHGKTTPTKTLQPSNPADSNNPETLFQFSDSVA
Assay [14] has the same target. Particulars: at 10 µM.
For assay [15], the target named is Ribosomal protein S6 kinase alpha-4 (Homo sapiens) (UniProt O75676). The note with it: at 1 µM.
Ribosomal protein S6 kinase alpha-4 (Homo sapiens), sequence (O75676 whole entry, looked up): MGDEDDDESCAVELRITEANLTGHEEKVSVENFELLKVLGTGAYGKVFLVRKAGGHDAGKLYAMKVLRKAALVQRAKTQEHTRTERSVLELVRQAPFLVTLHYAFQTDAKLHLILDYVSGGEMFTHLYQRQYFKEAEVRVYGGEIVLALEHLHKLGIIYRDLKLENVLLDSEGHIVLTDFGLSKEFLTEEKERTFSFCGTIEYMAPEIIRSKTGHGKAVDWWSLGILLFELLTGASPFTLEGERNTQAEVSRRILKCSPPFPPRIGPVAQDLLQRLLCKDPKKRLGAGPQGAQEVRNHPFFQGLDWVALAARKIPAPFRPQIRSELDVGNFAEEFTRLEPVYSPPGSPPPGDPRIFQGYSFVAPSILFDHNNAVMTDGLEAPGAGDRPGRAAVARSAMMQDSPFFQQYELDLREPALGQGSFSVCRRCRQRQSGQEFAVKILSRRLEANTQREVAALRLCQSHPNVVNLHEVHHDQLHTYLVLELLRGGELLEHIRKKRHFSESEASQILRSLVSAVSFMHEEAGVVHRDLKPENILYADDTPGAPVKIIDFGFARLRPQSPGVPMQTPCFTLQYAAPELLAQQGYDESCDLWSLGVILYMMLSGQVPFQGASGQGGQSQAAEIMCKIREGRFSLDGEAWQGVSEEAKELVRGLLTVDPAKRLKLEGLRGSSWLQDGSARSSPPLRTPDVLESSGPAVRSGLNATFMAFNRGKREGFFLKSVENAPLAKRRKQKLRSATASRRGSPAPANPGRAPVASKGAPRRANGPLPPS
The target is the same in assay [16]. The note with it: at 10 µM.
The target in assay [17] is SRSF protein kinase 3 (Homo sapiens) (UniProt Q9UPE1). Particulars: at 1 µM.
SRSF protein kinase 3 (Homo sapiens), sequence (Q9UPE1 whole entry): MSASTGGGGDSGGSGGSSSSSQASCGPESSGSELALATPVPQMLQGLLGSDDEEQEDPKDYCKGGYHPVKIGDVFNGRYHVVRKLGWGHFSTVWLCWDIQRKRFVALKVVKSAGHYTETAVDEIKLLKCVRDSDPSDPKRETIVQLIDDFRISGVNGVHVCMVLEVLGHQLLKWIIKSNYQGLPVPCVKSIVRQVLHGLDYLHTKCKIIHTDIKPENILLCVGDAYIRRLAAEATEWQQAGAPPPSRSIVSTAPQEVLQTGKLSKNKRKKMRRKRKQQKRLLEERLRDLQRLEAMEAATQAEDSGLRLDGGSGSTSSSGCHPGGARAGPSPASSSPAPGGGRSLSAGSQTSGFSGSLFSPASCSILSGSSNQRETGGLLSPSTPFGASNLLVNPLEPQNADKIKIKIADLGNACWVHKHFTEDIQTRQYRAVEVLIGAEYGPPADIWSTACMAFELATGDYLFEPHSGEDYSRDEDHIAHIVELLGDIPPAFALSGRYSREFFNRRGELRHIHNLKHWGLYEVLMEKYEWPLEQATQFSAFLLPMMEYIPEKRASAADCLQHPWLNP
Assay [18] shares this target. The note with it: at 10 µM.
Assay [19] addresses T3, Serine/threonine-protein kinase 4 (Homo sapiens) (UniProt Q13043).
T3 sequence (whole entry): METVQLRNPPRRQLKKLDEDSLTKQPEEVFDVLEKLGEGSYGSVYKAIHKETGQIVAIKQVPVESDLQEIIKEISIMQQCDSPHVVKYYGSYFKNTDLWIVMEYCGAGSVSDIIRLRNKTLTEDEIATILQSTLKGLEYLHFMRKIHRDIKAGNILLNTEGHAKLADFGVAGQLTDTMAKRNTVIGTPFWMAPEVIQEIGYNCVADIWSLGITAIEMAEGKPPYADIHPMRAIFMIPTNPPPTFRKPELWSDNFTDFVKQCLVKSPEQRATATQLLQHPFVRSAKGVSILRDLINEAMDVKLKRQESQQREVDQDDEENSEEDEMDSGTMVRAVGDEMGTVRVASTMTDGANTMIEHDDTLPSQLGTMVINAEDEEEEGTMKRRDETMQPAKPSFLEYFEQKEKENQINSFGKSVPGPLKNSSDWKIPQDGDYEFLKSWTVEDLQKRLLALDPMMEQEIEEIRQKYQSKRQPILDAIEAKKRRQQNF
Particulars: at 1 µM.

Assay [20] deals with T3, Serine/threonine-protein kinase 4 (Homo sapiens). Particulars: at 10 µM.

On to `N#C/C(=C(\N)Sc1ccc(N)cc1)c1ccccc1C(F)(F)F`, for which the residual activity in assay [1] turned out to be 93%; in assay [2], 83%; in assay [3], 88%; in assay [4], 96%; in assay [5] it was 95%; in assay [6], 75%. Also, the residual activity in assay [7] came out at 93%; in assay [8] it was 89%; in [9], 107%; in assay [10], 94%; in assay [11], 94%; in [12], 98%. Besides, the residual activity was found to be 85% in assay [13]; 95% in assay [14]; 97% in assay [15]; 84% in [16]; 109% in assay [17]; 95% in [18]. Further, the residual activity was determined as 105% in assay [19] and 104% in [20].
Consider `CO[C@@H]1[C@H](N(C)C(=O)c2ccccc2)C[C@H]2O[C@]1(C)n1c3ccccc3c3c4c(c5c6ccccc6n2c5c31)C(=O)NC4`, for which the residual activity in assay [1] worked out at 52%; in [2], 58%; in assay [3] it was 111%; in assay [4], 135%; in assay [5] it was 13%; in assay [6], 10%. The residual activity stood at 1% in assay [7]; 1% in [8]; 93% in assay [9]; 102% in [10]; 85% in assay [11]; 68% in assay [12]. Besides, the residual activity in [13] was found to be 13%; in [14], 8%; in [15], 12%; in assay [16], 8%; in [17], 96%; in assay [18], 77%. For the same compound, the figures for the residual activity in assay [19] and in assay [20] were 1% and 2%, respectively.
Turning to `COc1ccc(CNc2nc(N(CCO)CCO)nc3c2ncn3C(C)C)cc1`, the residual activity in [1] was found to be 102%; in [2] it was 100%; in assay [3], 86%; in [4], 95%; in [5] it was 108%; in assay [6], 68%. Besides, the residual activity stood at 82% in assay [7]; 41% in assay [8]; 108% in [9]; 89% in assay [10]; 88% in assay [11]; 83% in [12]. Besides, the residual activity was determined as 92% in assay [13]; 96% in assay [14]; 88% in assay [15]; 82% in assay [16]; 105% in [17]; 84% in [18]. Also, the residual activity in assay [19] is 74%; in [20], 112%.
On to `CC(C)n1cnc2/c(=N/c3cccc(Cl)c3)nc(NCCO)[nH]c21`, for which the residual activity in assay [1] came to 73%; in [2] it was 49%; in [3], 80%; in assay [4], 93%; in assay [5] it was 90%; in assay [6], 30%. Moreover, the residual activity in [7] is 11%; in assay [8], 1%; in assay [9], 108%; in [10], 98%; in [11], 85%; in assay [12], 82%. Besides, the residual activity in assay [13] is 62%; in assay [14] it was 50%; in [15], 57%; in assay [16], 37%; in assay [17] it was 61%; in [18], 19%. The residual activity in assay [19] is 61%; in [20], 58%.
With `COc1cccc(-c2cc(=O)c3ccccc3o2)c1N`, the residual activity is 138% in [1]; 77% in [2]; 106% in assay [3]; 84% in [4]; 107% in [5]; 77% in assay [6]. The residual activity in [7] is 111%; in assay [8], 96%; in assay [9], 118%; in [10] it was 96%; in assay [11], 102%; in [12], 95%. For the same compound, the residual activity in [13] was found to be 104%; in assay [14], 117%; in assay [15], 94%; in [16] it was 98%; in assay [17], 109%; in [18] it was 110%. Further, the results for the residual activity in [19] and in [20] were 86% and 114%, respectively.
Consider `CO[C@H]1C[C@@H]2CC[C@@H](C)[C@@](O)(O2)C(=O)C(=O)N2CCCC[C@H]2C(=O)O[C@H]([C@H](C)C[C@@H]2CC[C@@H](O)[C@H](OC)C2)CC(=O)[C@H](C)/C=C(\C)[C@@H](O)[C@@H](OC)C(=O)[C@H](C)C[C@H](C)/C=C/C=C/C=C/1C`, for which the residual activity in [1] is 93%; in [2] it was 82%; in [3] it was 102%; in assay [4] it was 102%; in assay [5], 75%; in assay [6] it was 101%. The residual activity is 91% in assay [7]; 106% in assay [8]; 118% in [9]; 146% in [10]; 95% in assay [11]; 104% in assay [12]. The residual activity in [13] amounted to 123%; in assay [14], 110%; in [15] it was 87%; in assay [16] it was 105%; in assay [17] it was 105%; in [18], 88%. For the same compound, the residual activity in assay [19] amounted to 93%; in [20] it was 97%.
On to `CCOc1cc2ncnc(Nc3cccc(Br)c3)c2cc1OCC`, for which the residual activity worked out at 81% in assay [1]; 44% in assay [2]; 91% in assay [3]; 72% in [4]; 69% in assay [5]; 41% in [6]. The residual activity in assay [7] was found to be 72%; in assay [8] it was 26%; in assay [9], 88%; in [10] it was 99%; in [11], 84%; in assay [12], 72%. For the same compound, the residual activity in assay [13] stood at 117%; in assay [14], 101%; in [15] it was 105%; in assay [16] it was 88%; in [17], 113%; in assay [18], 76%. Besides, the residual activity in assay [19] worked out at 83%; in assay [20], 61%.
